# Measurements from the supplement of paper PMC10981050.
# “And” between values parts separate entries of the source, which are not always exact repeats. Identical values can stand only once. Counter-ions that a name gives are not always drawn.
# How the values were obtained:
# Experiment in all cases: cell viability relative to vehicle control; higher = less cytotoxic
# Conditions in all cases: 10 µM
# [1] = tested on: K562
# Outline: (§1)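 CRISPR-edited SRSF2 P95 mutant and isogenic wild-type clones of four leukaemia lines were screened against Selleck bioactive, kinase and epigenetic probe libraries, with identity-inconsistent compounds removed. Compounds were acoustically dispensed into 384-well plates at a single 10 µM dose, with 2000 cells in 50 µL medium per well. After 48 h, supernatant was removed and CellTiter-Glo luminescence was read. Viability was expressed as percent of the on-plate DMSO vehicle control, analysed in Genedata Screener.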
# [2] = tested on: MARIMO
# Outline: as §1
# [3] = tested on: MOLM14
# Outline: as §1
# [4] = tested on: OCI-AML2
# Outline: as §1
SMILES,cell viability ([1]; SRSF2 genotype: SRSF2 P95H/wt),cell viability ([1]; SRSF2 genotype: SRSF2 wt/wt) [%],cell viability ([2]; SRSF2 genotype: SRSF2 P95H/wt) [%],cell viability ([2]; SRSF2 genotype: SRSF2 wt/wt) [%],cell viability ([3]; SRSF2 genotype: SRSF2 P95H/wt) [%],cell viability ([3]; SRSF2 genotype: SRSF2 wt/wt) [%],cell viability ([4]; SRSF2 genotype: P95H/wt) [%],cell viability ([4]; SRSF2 genotype: wt/wt) [%]
CC(=O)O[C@H]1C(=O)[C@@]2(C)[C@H]([C@H](OC(=O)c3ccccc3)[C@]3(O)C[C@H](O)C(C)=C1C3(C)C)[C@]1(OC(C)=O)CO[C@@H]1C[C@@H]2O,93.5% and 95%,102,100,96.6,104,102,104,97.3
Nc1ncnc2c1ccn2[C@@H]1O[C@H]([C@H](O)c2ccccc2)[C@@H](O)[C@H]1O,89.1% and 85%,79.6,83.5,95.3,77.1,89.3,79,88
CCCCCc1cc(O)cc(O)c1 [Olivetol],102% and 99.9%,110,87.2,96.8,101,107,111,112
CC[C@@]1(O)C(=O)OCc2c1cc1n(c2=O)Cc2cc3ccccc3nc2-1 [Camptothecin],27.3% and 26.7%,21.8,5.71,3.67,3.1,1.35,3.26,3.91
C[C@]12CCC(=O)C[C@@H]1CC[C@@H]1[C@@H]2CC[C@]2(C)[C@@H](O)CC[C@@H]12 [Dihydrotestosterone (DHT)],97% and 97.8%,97.7,95.3,109,93.9,102,96.5,101
CC1=C(O)C(=O)C=C2C1=CC=C1[C@@]2(C)CC[C@@]2(C)[C@@H]3C[C@](C)(C(=O)O)CC[C@]3(C)CC[C@]12C [Celastrol],0.95% and 0.55%,0.65,0.44,0.52,0.47,0.51,0.35,0.44
O=C(c1ccccc1O)c1[nH]c(Cl)c(Cl)c1-n1c(C(=O)c2ccccc2O)cc(Cl)c1Cl [Marinopyrrole A (Maritoclax)],12.6% and 15.9%,14.3,24.9,21.3,13.5,12.8,4.26,11.9
CCN(CC)CCOC(=O)C(O)(c1ccccc1)c1ccccc1 [Benactyzine hydrochloride],87.1% and 93%,84.2,93,98.4,92.6,94.4,89.8,92.6
C/C=C(\C)C(=O)N[C@@H](c1ccccc1)[C@@H](O)C(=O)O[C@H]1C[C@@]2(O)[C@@H](OC(=O)c3ccccc3)[C@@H]3[C@]4(OC(C)=O)CO[C@@H]4C[C@H](O)[C@@]3(C)C(=O)[C@H](OC(C)=O)C(=C1C)C2(C)C [Cephalomannine],22.2% and 39.2%,31,7.43,5.47,9.27,2.7,7.08,10.9
CC(C)NCC(O)c1ccccc1Cl (configuration not stated) [Clorprenaline HCL],98.2% and 96.8%,104,98.2,107,95.2,101,108,99.1
O=C(/C=C/c1ccccc1)OC[C@H]1O[C@@H](O[C@@H]2OC=C[C@H]3[C@H](O)[C@@H]4O[C@]4(CO)[C@@H]23)[C@H](O)[C@@H](O)[C@@H]1O [Picroside I],99.3% and 101%,105,98.8,98.7,101,103,104,100
CCC(=O)O[C@H]1CC[C@H]2[C@@H]3CC[C@H]4CC(=O)[C@H](C)C[C@]4(C)[C@H]3CC[C@]12C [Drostanolone Propionate],85.6% and 88.6%,79.2,72.7,44.8,77.4,83.8,63.7,57.3
CC(=O)OC(C)(C)/C=C/C(=O)[C@](C)(O)[C@H]1[C@H](O)C[C@@]2(C)[C@@H]3CC=C4[C@H](C[C@H](O)C(=O)C4(C)C)[C@]3(C)C(=O)C[C@]12C [Cucurbitacin B],19.7% and 26.4%,28.1,8.8,16.8,0.7,0.57,0.29,3.38
CN(C)Cc1c[nH]c2ccccc12 [Gramine],101%,100,102,102,99.6,100,102,98.9
CC(C)[C@]12O[C@H]1[C@@H]1O[C@]13[C@]1(O[C@H]1C[C@H]1C4=C(CC[C@@]13C)C(=O)OC4)[C@@H]2O [Triptolide],5.55% and 15%,8.7,10.4,6.31,2.33,0.54,5.79,16
C[C@]12CC[C@H](O)C[C@@]1(O)CC[C@@H]1[C@@H]2CC[C@]2(C)[C@@H](C3=CC(=O)OC3)CC[C@]12O [Periplogenin],8.32% and 13%,12.9,14.3,11.9,7.26,1.77,4.72,8.91
CCO[C@H]1O[C@@H]2O[C@@]3(C)CC[C@H]4[C@H](C)CC[C@@H]([C@H]1C)[C@@]24OO3 [Arteether],68.2% and 63.3%,69,62.3,64.4,69.8,45.7,55.5,52.5
CN1CCCCC1Cn1cc(C(=O)c2cc([N+](=O)[O-])ccc2I)c2ccccc21 (configuration not stated),83.1% and 88.8%,87.2,84.2,103,3.13,2.06,76.2,65.5
CC(=O)OCC1=C(C(=O)O)N2C(=O)C(N)C2SC1 (configuration not stated) [7-Aminocephalosporanic acid],107% and 103%,102,101,108,111,107,109,110
